Among all 48,000 compounds or so, about 13,000 (27%) showed an effect of 50% or more. Some of the results follow.
Tested on: Wolbachia pipientis
Assay: Anti-Wolbachia Cell-Based Screen
Assay type: functional
Design: scale not given: in the data most compounds retested in dose-response had high values
Conditions: 5 µM

| Structure (SMILES) | Percent Effect |
| --- | --- |
| CCN(CC)c1nc(C)cc(C(=O)Nc2cccc(C(N)=O)c2)n1 | 132.2% |
| CCOCC(=O)N1CCCn2c(nnc2Cn2cccc2)C1 | 93.36% |
| CN(C)C[C@@H]1OC[C@H]2CN(Cc3ccoc3)CC[C@H]21.O=C(O)C(F)(F)F.O=C(O)C(F)(F)F | 10.46% |
| CC(C)c1nc(-c2cc(C(=O)NCCCO)c3ccccn23)cs1 | -2.585% |
| Cc1csc(NC(=O)CN2CCc3nn(C)c(=O)cc3C2)n1 | -32.21% |
| CC(C)c1nn(C)c(N(C)C)c1CNC1CCN(CC2CC2)CC1 | -26.39% |
| CC(C)(C)c1c[nH]c([C@@H]2COCCN2C2CCCCC2)n1 | -16.61% |
| CC(=O)N(C)Cc1ccc(OCc2cccs2)cc1 | 14.59% |
| c1cc(CNc2ccc(-c3nc(C4CC4)no3)cn2)no1 | -4.81% |
| COCCC(=O)N1CCC(c2cc(O)n(C)n2)C1 (stereo not drawn) | 94.23% |
| Cc1nc(C(Cc2ccsc2)NC(=O)CN2CCOCC2)sc1C (stereo not drawn) | 171.6% |
| N#Cc1ccccc1C(=O)N1C[C@@H](CN2CCCCC2)[C@@H](CO)C1 | -9.135% |
| CN(C)c1ccc(CNC2(c3ccc(F)cc3)CCOCC2)cc1F | -20.17% |
| Cc1ccc2c(c1)CN(C(=O)c1cccnc1)C(CN(C)C)CO2.Cl (stereo not drawn) | 73.73% |
| Cc1ccc2c(ccn2CCC(=O)O)c1 | -5.722% |
| NC(=O)CCn1ccc(NC(=O)c2ccc(OCC3CC3)cc2)n1 | -25.96% |
| Cn1ccc(CN2CCN(CC3CC3)CC2)cc1=O | 107.4% |
| O=C1CN(c2ccc(CNC(=O)NCC3CCOC3)cc2)CCN1 (stereo not drawn) | 100.4% |
| Cc1ccc(-c2nnc(CN3CC(n4cc(C)cn4)C3)o2)cc1 | 13.03% |
| C=C(C)COc1ccccc1C(=O)N(C)C(C)c1c(C)n[nH]c1C (stereo not drawn) | -35.55% |
| Cc1cccc(C(=O)N(C)CC(=O)N2CCCC2)c1C | 11.26% |
| N#Cc1ccc(C(=O)N2CCC(Oc3ccc(C#N)cn3)CC2)cc1 | -11.6% |
| O=C(c1ccc(Cl)o1)N1CCCN(Cc2cscn2)CC1 | 4.253% |
| Cc1nn(C)c(C)c1NC(=O)CN1CCCC1c1noc(C2CC2)n1 (stereo not drawn) | -4.679% |

| Structure (SMILES) | Percent Effect |
| --- | --- |
| Cn1cnc2c1C(COCc1ccccc1)N(Cc1ccccn1)CC2.O=C(O)C(F)(F)F.O=C(O)C(F)(F)F (stereo not drawn) | 9.45% |
| CNC(=O)[C@@H]1[C@@H](c2ccccc2)CN2CCN(Cc3ccco3)C[C@H]12 | 101.4% |
| CS(=O)(=O)N1CC2(CCN(CC3CCCCC3)CC2)Cc2ccccc21 | 144% |
| Cc1n[nH]c(C)c1NC(=O)CN1CCCC1c1noc(C2CC2)n1 (stereo not drawn) | 90.47% |
| CN1CCC(NC(=O)[C@H]2CC[C@@H]3[C@@H](CCN3c3ncccn3)O2)CC1.O=C(O)C(F)(F)F.O=C(O)C(F)(F)F | 7.6% |
| CCOc1ccnc(N2CCN(C(=O)C(C)(C)C#N)CC2)n1 | 0.4658% |
| Cc1ccc2cccc(S(=O)(=O)N(C)CC3CCN(C)CC3)c2n1 | 117.6% |
| CC(C)NC(=O)N[C@H]1C[C@@H](c2nc(-c3ccc(F)cc3)no2)N(C)C1 | -4.692% |
| COCc1n[nH]c2c1CN(Cc1cccs1)C2.O=C(O)C(F)(F)F | 1.549% |
| Cc1nn(-c2ccccc2)c2nc(C(C)(C)CN3CCN(C)CC3)[nH]c12 | 102.6% |
| COCCNc1nnc(-c2cnc(C)cn2)s1 | 149.1% |
| NCc1cn(CC2CCCN(C(=O)NCCc3ccc(F)cc3)C2)nn1 (stereo not drawn) | -14.7% |
| O=C(O)c1cc(-n2cc3c(n2)CCC3)cc(S(=O)(=O)N2CCOCC2)c1 | -7.127% |
| CCCN(CCc1ccccn1)C(=O)Cn1cnnn1 | 104.6% |
| CCNC(=O)c1nnn(Cc2ccccc2)c1OC | 0.7251% |
| COc1ccc(C(=O)N2CCOC(Cc3cccc(C(F)(F)F)c3)C2)o1 (stereo not drawn) | -4.741% |
| CN(C)c1ccc(CN2CCC(C(O)Cc3ccccc3)CC2)cn1 (stereo not drawn) | 1.983% |
| CNS(=O)(=O)c1ccc(CNC(=O)c2c(C)oc(C)c2C)cc1 | 84.51% |
| CS(=O)(=O)c1cc(Cl)cnc1C1CCN(C(=O)C2CC2)CC1 | 82.8% |
| CCOC(C)c1noc(CN2CCCNCC2)n1 (stereo not drawn) | 2.297% |
| Cc1csc(N2CCN(CCCN3CCCC3=O)CC2)n1 | -4.511% |
| COCCN1CCCN(C(=O)c2scnc2C)CC1 | 111.8% |
| Cn1cccc1C(=O)N1CCC2(CCCN(CC3CC3)C2=O)C1 (stereo not drawn) | 2.832% |
| NC(=O)c1cn[nH]c1C1CCCN1C(=O)c1ccccc1 (stereo not drawn) | 135.8% |

| Structure (SMILES) | Percent Effect |
| --- | --- |
| CC(C)(C)S(=O)(=O)CCNC(=O)NCCCc1cccc(F)c1 | 22.42% |
| CNC(=O)COc1ccc(CNc2c(Cl)cccc2C#N)cc1 | -7.522% |
| CN1CC[C@@H]2[C@@H](CO[C@H]2CNC(=O)c2nccn2C)C1.O=C(O)C(F)(F)F | -30.91% |
| CC(=O)N1CCCC(c2ccnc(Nc3cnccn3)c2)C1 (stereo not drawn) | 134% |
| Cc1ccc(CNC(=O)C2c3c(ncn3C(C)C)CCN2S(C)(=O)=O)o1 (stereo not drawn) | -24.24% |
| N#Cc1cccc(C(=O)NC2CCc3c(ccc(=O)n3CC3CC3)C2)c1 (stereo not drawn) | 110.8% |
| Cc1ccc(-c2nc(CN3CCOC(Cn4cncn4)C3)cs2)o1 (stereo not drawn) | 11.16% |
| COc1ccc([C@@H]2CN(C(=O)CCn3cccn3)C[C@H]2NC(C)=O)cc1 | 10.72% |
| CC(C(=O)N1CCc2ccccc2C1)n1cc(Br)cn1 (stereo not drawn) | 4.145% |
| CCC(NC(=O)c1nn(C)cc1C(=O)O)c1ccc(C)cc1C (stereo not drawn) | 113.8% |
| Cc1ccc(C)c(C(NC2CCCC2)c2cccnc2)c1 (stereo not drawn) | -43.53% |
| Cc1noc2ncc(C(=O)N3CCCC3c3ccncc3)cc12 (stereo not drawn) | 1.131% |
| CCCNC(=O)Cn1nc(C)c2cnn(C(C)(C)C)c2c1=O | 7.954% |
| Cc1cccc(C(=O)NC2CCN(c3cnn(C)c3)C2=O)n1 (stereo not drawn) | -1.568% |
| Cc1ccc(C(=O)N2C[C@@H]3COC[C@]3(COCc3cccnc3)C2)cn1 | -15.81% |
| CS(=O)(=O)N1CCN(C(=O)Cn2ccc3c(Cl)cccc32)CC1 | 10.52% |
| COc1cc(N2CCC3(CC(=O)N(Cc4csc(C)n4)C3)C2)ncn1 (stereo not drawn) | 116.5% |
| CN(C)C(=O)[C@H]1C[C@H]2OCC[C@H]2N(Cc2ccc3c(c2)OCO3)C1.O=C(O)C(F)(F)F | 0.2139% |
| Cc1cnc(NCc2cnn(C)c2)nc1-c1cnn(C)c1 | 107.4% |
| O=C1NCCN(Cc2ccccc2)C1CC(=O)N1CCc2n[nH]cc2C1 (stereo not drawn) | -21.59% |
| O=C(c1ccc(F)c(Cl)c1)N1C[C@@H]2CC[C@H](C1)N(Cc1ccccc1)C2 | 2.522% |
| O=C(CN1CCc2cncnc2C1)NCCOc1ccccc1 | -0.7298% |
| CCS(=O)(=O)N1CC(c2nc(-c3cccs3)no2)C1 | 0.556% |
| Cc1ccc(C)c(Oc2ccc(CNC(=O)C3CNC(=O)N3)cn2)c1 (stereo not drawn) | -1.964% |

| Structure (SMILES) | Percent Effect |
| --- | --- |
| CCCNC(=O)CCNC(=O)c1ccccc1N1CCOCC1 | 6.654% |
| CCC1=NOC(CNCc2cnc(-c3ccccc3C)s2)C1 (stereo not drawn) | -1.087% |
| O=C(C[S+]([O-])Cc1cccc(F)c1)NC1CCCC1 (stereo not drawn) | -2.524% |
| CCOC(=O)CSc1nnc(C(N)CC(C)C)o1.Cl (stereo not drawn) | 98.1% |
| Cl.Cn1nc(C2CCN(C(=O)Cc3ccsc3)CC2)c2cccnc21 | 115.7% |
| Cn1cc(N2CC3(CCN(CC4CCOCC4)CC3)OCC2=O)cn1.O=C(O)C(F)(F)F | -12.75% |
| COc1c(C2CCCN2Cc2nnc(C3CC3)o2)c(C)nn1C (stereo not drawn) | -22.17% |
| CN(C)CCN(Cc1ccccn1)C(=O)Nc1cccc(F)c1 | 19.37% |
| CN(C)CCCN(C)C1CCN(c2cccc(-c3cscn3)c2)CC1 | 6.682% |
| C[C@@H]1CN(C(=O)c2cnc(C3CC3)nc2)CC[C@@]1(O)C1CCOCC1 | -14.06% |
| Cc1nsc(NC2CCN(c3ccccc3OC(F)F)C2=O)n1 (stereo not drawn) | -11.3% |
| Cc1nc(CN2CCCN(CC(=O)N(C)CCC#N)CC2)no1 | 3.648% |
| CCc1nc(C2CCCN(C(=O)c3ccc(F)cc3)C2)no1 (stereo not drawn) | 103.7% |
| O=C(O)C(F)(F)F.O=C([C@@H]1COC[C@H]2CN(c3ccncn3)C[C@H]21)N1CCCCO1 | -6.047% |
| CCCS(=O)(=O)N1CCC(c2ccc(OC)cc2)CC1 | -3.773% |
| Cc1n[nH]c(C)c1CCC(=O)N1CCc2c(nc[nH]c2=O)C1 | 106.7% |
| Cn1ccnc1C(=O)N[C@@H]1CN(Cc2ccoc2)[C@@H]2CCCO[C@@H]21.O=C(O)C(F)(F)F | 105.8% |
| CCCOC1CCCN(C(=O)c2ccnc(N3CCN(C)CC3)c2)C1 (stereo not drawn) | -2.412% |
| N#Cc1ccccc1OCCN1CCn2c(nnc2C2CC2)C1 | -2.907% |
| O=C(O)C(F)(F)F.O=C(O)C(F)(F)F.c1cncc(COCc2nnn3c2CN(Cc2ccsc2)CC3)c1 | 109.1% |
| CC(=O)Nc1cc(C(=O)Nc2cc(CC(C)(C)C)nn2C)ccc1F | -21.96% |
